Laboratory results: PubChem BioAssay (EPA / NIEHS)
Results filed as inconclusive are left out. Active and inactive are the calls of the source. The calls were made as follows, unless noted: active = hit-call score of the fitted dose curve at least 0.9, where 1 is the maximum; inactive = score below 0.9.

Tests used:
[1] = APR_HepG2_CellCycleArrest_1hr: Apredica 1-hour HepG2 Assay for Cell Cycle Arrest (AID 2282666); settings: high-content imaging, actives raise or lower the signal
Method in brief: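 HepG2 cells exposed for 1 h to 0.39–200 uM compound (0.5% DMSO). Fixed, Hoechst-stained nuclei imaged by ArrayScan; DNA content quantified by Cell Cycle analysis; bidirectional fit against DMSO.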

[2] = ACEA_ER_80hr: ACEA Biosciences xCELLigence Real-Time Cell Analysis on Estrogen Receptor Agonism for Proliferation (AID 2282667; active = hit-call score of the fitted dose curve at least 0.9, where 1 is the maximum); settings: T47D proliferation, impedance (xCELLigence), 80 h
Method in brief: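 Real-time impedance growth kinetics of human T-47D breast cells read 80 h after dosing, gain-of-signal fitted relative to DMSO. Compounds: 1:4 serial series, top final concentration 100 uM, n = 2.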

[3] = APR_HepG2_CellLoss_1hr: Apredica 1-hour HepG2 Assay for Cell Loss (AID 2282668); settings: high-content imaging;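 also: curves fitted both ways against DMSO so gain or loss of cells counts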
Method in brief: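 HepG2 cells were treated for 1 h with compound at 0.39–200 uM, in duplicate, in 0.5% DMSO. After formaldehyde fixation, Hoechst 33342-stained nuclei were imaged on an ArrayScan to count cells. Data were fitted bidirectionally versus DMSO.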

[4] = APR_HepG2_MicrotubuleCSK_1hr: Apredica 1-hour HepG2 Assay for Microtubule CSK Stabilty (AID 2282669); settings: HepG2 microtubule cytoskeleton imaging, actives raise or lower the signal
Method in brief: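 HepG2 cells exposed 1 h to 0.39–200 uM compound (0.5% DMSO, duplicates), then formaldehyde-fixed, permeabilized and immunostained for alpha-tubulin with Hoechst nuclei. Imaged by ArrayScan high-content analysis; bidirectional fit versus DMSO.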

[5] = APR_HepG2_NuclearSize_1hr: Apredica 1-hour HepG2 Assay for Nuclear Size (AID 2282670); settings: high-content imaging, actives raise or lower the signal
Method in brief: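 HepG2 cells dosed 1 hr with 0.39–200 uM compound (0.5% DMSO), formaldehyde-fixed, Hoechst 33342-stained and imaged at 20x; nuclear diameter from nuclear stain, fitted bidirectionally against DMSO.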

[6] = APR_HepG2_p53Act_1hr: Apredica 1-hour HepG2 Assay for p53 Activation (AID 2282671); settings: high-content imaging, actives raise or lower the signal
Method in brief: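 HepG2 cells treated 1 h with compound at 0.39–200 uM (10 concentrations, duplicate) in 0.5% DMSO. Formaldehyde-fixed, permeabilised cells immunostained for p53 with Hoechst 33342; high-content imaging, bidirectional fit versus DMSO.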

[7] = APR_HepG2_MitoticArrest_1hr: Apredica 1-hour HepG2 Assay for Mitotic Arrest (AID 2282672); settings: high-content imaging, actives raise or lower the signal
Method in brief: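 HepG2 cells exposed 1 hr to compounds at 0.39–200 uM (0.5% v/v DMSO final), then fixed in 3.7% formaldehyde and immunostained for phospho-histone H3 with Hoechst 33342. Mitotic arrest scored by automated fluorescence imaging, fitted bidirectionally versus DMSO.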

[8] = APR_HepG2_MitoMass_1hr: Apredica 1-hour HepG2 Assay for Mitochondrial Mass (AID 2282674); settings: high-content imaging, actives raise or lower the signal
Method in brief: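 HepG2 cells dosed 1 hr with 0.39-200 uM compound (0.5% DMSO), duplicate wells. Mitochondria stained with 250 nM MitoTracker Red CMXRos for 30 min before formaldehyde fixation, imaged at 20x by ArrayScan; bidirectional fit versus DMSO.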

[9] = APR_HepG2_StressKinase_1hr: Apredica 1-hour HepG2 Assay for Stress Kinase (AID 2282906); settings: HepG2 stress kinase (phospho-c-Jun) imaging, actives raise or lower the signal
Method in brief: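 HepG2 cells dosed 0.39-200 uM (0.5% DMSO) for 1 h, then formaldehyde-fixed. Stress kinase read by phospho-c-Jun immunofluorescence using high-content imaging; bidirectional fit vs DMSO.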

[10] = APR_HepG2_NuclearSize_24hr: Apredica 24-hour HepG2 Assay for Nuclear Size (AID 2282907); settings: high-content imaging, actives raise or lower the signal
Method in brief: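 HepG2 cells exposed 24 h to compounds at 0.39–200 uM (0.5% DMSO), fixed, Hoechst 33342 stained and imaged at 20x; nuclear diameter measured by automated image analysis, fitted bidirectionally against DMSO controls.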

[11] = APR_HepG2_CellLoss_24hr: Apredica 24-hour HepG2 Assay for Cell Loss (AID 2282908); settings: high-content imaging
Method in brief: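 HepG2 cells exposed 24 hr to 0.39–200 uM compound in duplicate at 0.5% v/v final DMSO. Cells fixed in 3.7% formaldehyde and Hoechst 33342-stained. Cell number came from nuclear imaging at 20x. Bidirectional fit versus DMSO.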

[12] = APR_HepG2_MicrotubuleCSK_24hr: Apredica 24-hour HepG2 Assay for Microtubule CSK Stabilty (AID 2282909); settings: HepG2 microtubule cytoskeleton imaging, actives raise or lower the signal
Method in brief: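 HepG2 cells were treated 24 hr with compound at 0.39–200 uM in duplicate (0.5% DMSO final), then fixed and permeabilized. Alpha-tubulin immunofluorescence was imaged by high-content microscopy, with bidirectional fitting against DMSO and taxol as positive control.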

[13] = APR_HepG2_MitoticArrest_24hr: Apredica 24-hour HepG2 Assay for Mitotic Arrest (AID 2282910); settings: high-content imaging, actives raise or lower the signal
Method in brief: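 Compounds are dosed onto HepG2 cells across ten concentrations up to 200 uM for 24 hr. Cells are then fixed in 3.7% formaldehyde, permeabilised, and labelled for phospho-histone H3 and nuclei; images are scored by cell cycle analysis and fitted bidirectionally relative to DMSO.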

[14] = APR_HepG2_MitoMembPot_24hr: Apredica 24-hour HepG2 Assay for Mitochondrial Membrane Potential (AID 2282911); settings: imaging, actives raise or lower the signal
Method in brief: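 Mitochondrial membrane potential imaged via MitoTracker Red CMXRos (250 nM, 30 min pre-fixation) in fixed HepG2 cells with Hoechst nuclear identification. Ten concentrations 0.39–200 uM, 24 h treatment, 0.5% DMSO; CCCP as positive control.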

[15] = APR_HepG2_MitoMass_24hr: Apredica 24-hour HepG2 Assay for Mitochondrial Mass (AID 2282912); settings: high-content imaging, actives raise or lower the signal
Method in brief: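 HepG2 cells exposed 24 hr to 0.39–200 uM compound, 0.5% v/v DMSO, in duplicate. Stained before fixation with 250 nM MitoTracker Red CMXRos for 30 min, then imaged at 20x with Hoechst nuclei. Fitted in both directions against DMSO.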

[16] = APR_HepG2_p53Act_24hr: Apredica 24-hour HepG2 Assay for p53 Activation (AID 2282913); settings: high-content imaging, actives raise or lower the signal;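 also: p53 protein immunofluorescence averaged per cell in HepG2 with Hoechst nuclei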
Method in brief: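 Fluorescence imaging of formaldehyde-fixed HepG2 cells labelled for p53 and with Hoechst, 24 h after dosing (0.39–200 uM, duplicate wells, 0.5% v/v DMSO). Signal fitted in both directions relative to DMSO.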

[17] = APR_HepG2_CellCycleArrest_72hr: Apredica 72-hour HepG2 Assay for Cell Cycle Arrest (AID 2282914); settings: high-content imaging, actives raise or lower the signal
Method in brief: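 Read-out: nuclear DNA content from Hoechst 33342 high-content imaging (20x, six fields/well) after 3.7% formaldehyde fixation, fitted bidirectionally against DMSO. Treatment was 72 h in HepG2, ten concentrations 0.39–200 uM, duplicate, 0.5% DMSO.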

[18] = APR_HepG2_P-H2AX_1hr: Apredica 1-hour HepG2 Assay for H2AX Phosphorylation (AID 2282673); settings: high-content imaging, actives raise or lower the signal
Method in brief: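 HepG2 dosed 1 hr at 0.39-200 uM (0.5% DMSO final), duplicate. Fixed in 3.7% formaldehyde, Triton permeabilized, immunostained for phospho-histone H2A.x (1:200) with Hoechst 33342; ArrayScan 20x imaging, bidirectional fit vs DMSO.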

[19] = APR_HepG2_MitoMembPot_1hr: Apredica 1-hour HepG2 Assay for Mitochondrial Membrane Potential (AID 2282675); settings: imaging, actives raise or lower the signal
Method in brief: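 HepG2 cells dosed 1 hour with 0.39–200 uM compound in duplicate, 0.5% DMSO final. MitoTracker Red CMXRos (250 nM, 30 min) loaded before formaldehyde fixation; fluorescence quantified by high-content imaging, bidirectional fitting versus DMSO.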

[20] = APR_HepG2_CellCycleArrest_24hr: Apredica 24-hour HepG2 Assay for Cell Cycle Arrest (AID 2282905); settings: imaging, actives raise or lower the signal;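 also: cell cycle arrest scored as ratio of 2N to 4N nuclear DNA content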
Method in brief: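 Compounds at 0.39–200 uM (0.5% DMSO) for 24 h, then fixed and Hoechst 33342 stained. Cell-cycle analysis of nuclear DNA content by high-content imaging, fitted bidirectionally versus DMSO.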

Measured: AC50

CC(C)Oc1cccc(NC(=O)c2ccccc2C(F)(F)F)c1
not listed: [18] | [19] | [20]
inactive: all other assays above

Cn1c(-c2ccccc2)cc(-c2ccccc2)[n+]1C
active: [2] 2110 nM
not listed: [7] | [18] | [19] | [20]
inactive: all other assays above

COP(=S)(OC)SCn1nnc2ccccc2c1=O
active: [17] 100000 nM
inactive: all other assays above

COCC(=O)N(c1c(C)cccc1C)C(C)C(=O)OC (stereo not drawn)
not listed: [4] | [7] | [20]
inactive: all other assays above

Clc1cccc(C(Cl)(Cl)Cl)n1
not listed: [19]
inactive: all other assays above

CCC(C)n1c(=O)[nH]c(C)c(Br)c1=O (stereo not drawn)
not listed: [4] | [18] | [20]
inactive: all other assays above

CCNC(=O)NC(=O)C(C#N)=NOC
active: [1] 39.1 nM
not listed: [4] | [6] | [7] | [16] | [19] | [20]
inactive: all other assays above

O=c1n(Cl)c(=O)n(Cl)c(=O)n1Cl
not listed: [1] | [20]
inactive: all other assays above
